In PubChem BioAssay (Tox21) one finds Potency data, which are given here for 18 molecules.

Results filed as inconclusive are left out. Entries that show only a call come without a potency. Active and inactive are the calls of the source. Calls follow the shape of the dose curve; as a rule, active = well fitted activation curve with a large enough effect in the repeat runs; inconclusive = weak or mixed curves; inactive = no such curve, though single readings can be large or run the other way.
Potency is read from the fitted curve at half-maximal effect.

This assay is described as follows: qHTS assay for small molecules that induce genotoxicity in human embryonic kidney cells expressing luciferase-tagged ATAD5 (AID 651632). Also: nearly all actives have a fitted effect of over 15% in size. As to conditions: HEK293T ATAD5-luciferase induction, 16 h; series mostly up to 83.3 µM. Put shortly: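 ATAD5-luc HEK293T, 2,000 cells/well; cpd or DMSO pin-transferred; 16 hr, 37C/5% CO2; Amplite 30 min RT; luminescence.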
(In general: In qHTS, concentration-response curves come from the screen itself.)
With `O=C1NC(=O)C(c2ccccc2)(c2ccccc2)N1`, the Potency entry was “inactive”.
Consider `O=c1[nH]cnc2c1ncn2[C@H]1CC[C@@H](CO)O1`, for which the Potency entry is “inactive”.
As for `C=C(C)C(=O)OCC(C)O` (stereo not drawn), the Potency entry is “inactive”.
To `O=C(Nc1ncc([N+](=O)[O-])s1)c1cccs1` belongs 3.76 µM (active).
To `CN1[C@@H]2CC(OC(=O)[C@H](CO)c3ccccc3)C[C@H]1[C@@H]1O[C@@H]12` (stereo partly drawn) belongs “inactive”; to `C1=CC2C3C=CC(C3)C2C1` (stereo not drawn), “inactive”.
For `CN1CCC[C@H]1c1cccnc1` the value was “inactive”; for `C1CCC(C(CC2CCCCN2)C2CCCCC2)CC1` (stereo not drawn), “inactive”.
As to `O=S1(=O)OC(c2ccc(O)cc2)(c2ccc(O)cc2)c2ccccc21`, the Potency result is “inactive”.
Consider `CCCCCCc1ccc(O)cc1O`, for which the Potency result was “inactive”.
In the case of `COc1ccc2cc(S(=O)(=O)N[C@H](CC(=O)N[C@H](Cc3ccc(CN4[C@H](C)CCC[C@@H]4C)cc3)C(=O)N(C)C(C)C)c3ccc4c(c3)OCO4)ccc2c1`, the Potency result is “inactive”.
In the case of `C=C1CC[C@H](O)C/C1=C\C=C1/CCC[C@]2(C)[C@@H]([C@H](C)CCCC(C)C)CC[C@@H]12`, the Potency entry was “inactive”.
For `F[B-](F)(F)F` the value was “inactive”.
Take `CN[C@H]1CC[C@@H](c2ccc(Cl)c(Cl)c2)c2ccccc21`: the Potency result was “inactive”.
In the case of `CCN(CC)C(=O)c1cccc(C)c1`, the Potency result is “inactive”.
To `O=C1OC2(c3ccccc31)c1cc(Br)c(O)c(Br)c1Oc1c2cc(Br)c(O)c1Br` belongs “inactive”.
With `CC(=O)CCC(=O)O`, the Potency result was “inactive”.
Consider `CCN(Cc1c(F)cccc1Cl)c1c([N+](=O)[O-])cc(C(F)(F)F)cc1[N+](=O)[O-]`, for which the Potency result was “inactive”.
